# Columns and labels:
# Assay in all cases: DAPPL (digital affinity profiling via proximity ligation, sequencing); 10 mM Tris-HCl pH 7.5, 50 mM NaCl, 1 mM DTT, 4% glycerol, room temperature, 30 min; GST-TFs on glutathione beads, 16-mer random dsDNA library, 0.1% formaldehyde crosslink after washing; high values mean tight binding
# [1] = biological target: T1, FEV (Homo sapiens, UniProt Q99581 1-238); conditions: protein: recombinant; tags: N-terminal GST; dsDNA, one strand shown
# T1 sequence: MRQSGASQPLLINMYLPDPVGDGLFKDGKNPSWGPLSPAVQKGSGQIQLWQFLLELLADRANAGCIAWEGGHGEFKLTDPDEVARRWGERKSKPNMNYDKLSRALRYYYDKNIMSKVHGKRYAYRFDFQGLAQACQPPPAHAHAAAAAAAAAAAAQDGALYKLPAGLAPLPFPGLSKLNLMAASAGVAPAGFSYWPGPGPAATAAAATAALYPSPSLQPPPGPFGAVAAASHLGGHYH
# In short: (§1)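 GST fusions of human transcription factors were expressed in yeast and captured with glutathione beads. Once given DNA barcodes and pooled alongside a tag-only sample, they were incubated for 30 min at room temperature with 200 nmole of a random double-stranded 16-mer DNA library in Tris/NaCl/DTT/glycerol buffer, then washed, crosslinked (0.1% formaldehyde), proximity-ligated, PCR-amplified and sequenced on an Illumina NextSeq500. The binding signal of each hexamer is its read frequency for a factor divided by its frequency for the tag-only sample.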
# [2] = biological target: ETV5 (Homo sapiens, UniProt P41161 1-510); conditions: protein: recombinant; tags: N-terminal GST; dsDNA, one strand shown
# In short: as §1
# [3] = biological target: HSF1 (Homo sapiens, UniProt Q00613 1-529); conditions: protein: recombinant; tags: N-terminal GST; chain copies: 3; dsDNA, one strand shown
# In short: as §1
# [4] = biological target: T2, SPIC (Homo sapiens, UniProt Q8N5J4 1-248); conditions: protein: recombinant; tags: N-terminal GST; dsDNA, one strand shown
# T2 sequence: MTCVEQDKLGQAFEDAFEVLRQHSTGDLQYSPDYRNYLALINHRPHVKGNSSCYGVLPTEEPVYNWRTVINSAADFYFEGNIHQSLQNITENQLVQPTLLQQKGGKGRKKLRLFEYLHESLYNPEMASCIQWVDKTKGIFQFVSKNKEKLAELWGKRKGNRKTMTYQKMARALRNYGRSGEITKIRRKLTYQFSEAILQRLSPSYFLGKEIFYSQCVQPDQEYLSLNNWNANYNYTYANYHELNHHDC
# In short: as §1
# [5] = biological target: ELF4 (Homo sapiens, UniProt Q99607 1-663); conditions: protein: recombinant; tags: N-terminal GST; dsDNA, one strand shown
# In short: as §1
# [6] = biological target: T3, ELK4 (Homo sapiens, UniProt P28324-2 1-405); conditions: protein: recombinant; tags: N-terminal GST; dsDNA, one strand shown
# T3 sequence: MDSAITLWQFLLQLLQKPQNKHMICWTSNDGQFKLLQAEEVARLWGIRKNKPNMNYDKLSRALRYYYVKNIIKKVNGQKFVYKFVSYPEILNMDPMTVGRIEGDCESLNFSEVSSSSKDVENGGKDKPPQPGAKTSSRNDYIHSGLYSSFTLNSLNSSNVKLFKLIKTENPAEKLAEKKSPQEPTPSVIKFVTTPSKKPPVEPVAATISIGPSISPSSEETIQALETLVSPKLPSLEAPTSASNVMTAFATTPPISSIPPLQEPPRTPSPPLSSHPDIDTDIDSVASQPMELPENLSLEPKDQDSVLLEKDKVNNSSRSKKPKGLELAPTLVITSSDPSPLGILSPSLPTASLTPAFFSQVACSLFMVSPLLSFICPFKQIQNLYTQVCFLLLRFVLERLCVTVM
# In short: as §1
# [7] = biological target: T4, ETV2 (Homo sapiens, UniProt O00321 1-342); conditions: protein: recombinant; tags: N-terminal GST; dsDNA, one strand shown
# T4 sequence: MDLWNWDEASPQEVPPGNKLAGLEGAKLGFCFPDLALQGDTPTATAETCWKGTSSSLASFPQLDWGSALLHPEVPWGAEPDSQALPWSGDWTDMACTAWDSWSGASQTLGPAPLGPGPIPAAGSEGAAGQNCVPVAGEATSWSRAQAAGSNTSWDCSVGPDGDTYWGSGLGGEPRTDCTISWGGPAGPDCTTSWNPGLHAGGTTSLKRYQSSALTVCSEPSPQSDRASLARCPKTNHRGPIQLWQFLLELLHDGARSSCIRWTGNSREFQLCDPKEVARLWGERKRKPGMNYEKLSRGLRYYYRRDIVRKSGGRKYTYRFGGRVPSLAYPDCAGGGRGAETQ
# In short: as §1
# [8] = biological target: T5, ELF3 (Homo sapiens, UniProt P78545 1-371); conditions: protein: recombinant; tags: N-terminal GST; dsDNA, one strand shown
# T5 sequence: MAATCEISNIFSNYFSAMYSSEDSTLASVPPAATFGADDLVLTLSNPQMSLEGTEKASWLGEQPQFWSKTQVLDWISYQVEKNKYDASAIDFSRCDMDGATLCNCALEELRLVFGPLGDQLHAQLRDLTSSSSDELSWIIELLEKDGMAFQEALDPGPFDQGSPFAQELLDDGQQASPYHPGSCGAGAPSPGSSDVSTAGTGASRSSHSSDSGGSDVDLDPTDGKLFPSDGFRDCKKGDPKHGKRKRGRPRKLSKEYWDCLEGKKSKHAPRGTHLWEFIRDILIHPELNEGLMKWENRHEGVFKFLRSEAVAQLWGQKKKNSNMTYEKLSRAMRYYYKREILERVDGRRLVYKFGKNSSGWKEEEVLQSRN
# In short: as §1
# [9] = biological target: CRX (Homo sapiens, UniProt O43186 1-299); conditions: protein: recombinant; tags: N-terminal GST; dsDNA, one strand shown
# In short: as §1
# [10] = biological target: ETV1 (Homo sapiens, UniProt P50549 1-477); conditions: protein: recombinant; tags: N-terminal GST; dsDNA, one strand shown
# In short: as §1
# Chain of ELF4 (Q99607 whole entry): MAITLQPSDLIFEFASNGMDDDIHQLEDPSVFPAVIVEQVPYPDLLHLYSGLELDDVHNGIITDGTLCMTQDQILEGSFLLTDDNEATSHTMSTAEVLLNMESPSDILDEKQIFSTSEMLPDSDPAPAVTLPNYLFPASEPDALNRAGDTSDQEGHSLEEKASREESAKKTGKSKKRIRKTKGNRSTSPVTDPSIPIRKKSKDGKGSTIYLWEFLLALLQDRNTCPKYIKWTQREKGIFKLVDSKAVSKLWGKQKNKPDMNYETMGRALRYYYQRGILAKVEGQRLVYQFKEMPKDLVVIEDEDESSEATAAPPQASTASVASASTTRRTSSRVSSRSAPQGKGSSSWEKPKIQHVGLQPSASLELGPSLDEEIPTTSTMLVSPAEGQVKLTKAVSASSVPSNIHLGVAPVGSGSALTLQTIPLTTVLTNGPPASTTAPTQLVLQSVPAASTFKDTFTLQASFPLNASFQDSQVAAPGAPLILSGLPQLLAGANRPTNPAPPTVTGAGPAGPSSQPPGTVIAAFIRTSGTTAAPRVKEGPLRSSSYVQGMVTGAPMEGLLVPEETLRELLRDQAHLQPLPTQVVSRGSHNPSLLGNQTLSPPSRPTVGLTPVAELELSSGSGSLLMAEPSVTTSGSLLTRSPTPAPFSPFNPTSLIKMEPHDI
# Chain of ETV5 (P41161 whole entry): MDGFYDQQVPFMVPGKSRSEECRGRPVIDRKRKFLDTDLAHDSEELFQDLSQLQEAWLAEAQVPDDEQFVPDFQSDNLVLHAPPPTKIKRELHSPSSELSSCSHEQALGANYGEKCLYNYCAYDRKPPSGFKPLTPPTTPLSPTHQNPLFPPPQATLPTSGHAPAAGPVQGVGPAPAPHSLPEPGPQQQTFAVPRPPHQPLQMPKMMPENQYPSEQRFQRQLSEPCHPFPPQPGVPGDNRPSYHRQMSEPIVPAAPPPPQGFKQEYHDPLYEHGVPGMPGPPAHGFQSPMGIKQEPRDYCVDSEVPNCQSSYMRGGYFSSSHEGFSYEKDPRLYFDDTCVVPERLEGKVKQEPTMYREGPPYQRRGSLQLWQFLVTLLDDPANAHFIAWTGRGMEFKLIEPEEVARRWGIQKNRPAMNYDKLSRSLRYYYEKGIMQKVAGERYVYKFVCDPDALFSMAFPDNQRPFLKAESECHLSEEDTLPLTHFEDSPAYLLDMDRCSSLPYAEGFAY
# Chain of CRX (O43186 whole entry): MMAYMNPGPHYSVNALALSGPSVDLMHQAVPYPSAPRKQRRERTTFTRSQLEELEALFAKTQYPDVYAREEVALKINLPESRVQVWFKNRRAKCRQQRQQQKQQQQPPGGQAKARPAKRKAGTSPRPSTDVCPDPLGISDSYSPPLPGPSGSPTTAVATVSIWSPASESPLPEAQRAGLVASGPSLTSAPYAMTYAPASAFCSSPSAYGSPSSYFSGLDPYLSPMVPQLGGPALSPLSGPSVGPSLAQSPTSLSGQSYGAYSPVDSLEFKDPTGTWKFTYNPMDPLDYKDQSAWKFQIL
# Chain of HSF1 (Q00613 whole entry): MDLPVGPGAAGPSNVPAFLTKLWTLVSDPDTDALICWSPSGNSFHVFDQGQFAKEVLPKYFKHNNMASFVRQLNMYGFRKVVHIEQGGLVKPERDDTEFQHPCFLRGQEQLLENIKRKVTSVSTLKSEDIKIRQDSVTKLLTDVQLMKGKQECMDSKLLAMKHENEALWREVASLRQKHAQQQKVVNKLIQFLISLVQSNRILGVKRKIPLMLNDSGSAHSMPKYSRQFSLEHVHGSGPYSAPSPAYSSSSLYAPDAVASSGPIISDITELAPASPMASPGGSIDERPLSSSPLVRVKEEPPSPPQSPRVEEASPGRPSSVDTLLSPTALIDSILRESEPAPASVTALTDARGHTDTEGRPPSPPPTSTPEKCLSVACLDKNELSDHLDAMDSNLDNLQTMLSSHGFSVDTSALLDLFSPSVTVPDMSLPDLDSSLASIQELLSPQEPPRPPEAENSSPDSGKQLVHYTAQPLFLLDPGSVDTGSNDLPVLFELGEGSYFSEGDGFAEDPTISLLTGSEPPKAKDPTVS
# Chain of ETV1 (P50549 whole entry): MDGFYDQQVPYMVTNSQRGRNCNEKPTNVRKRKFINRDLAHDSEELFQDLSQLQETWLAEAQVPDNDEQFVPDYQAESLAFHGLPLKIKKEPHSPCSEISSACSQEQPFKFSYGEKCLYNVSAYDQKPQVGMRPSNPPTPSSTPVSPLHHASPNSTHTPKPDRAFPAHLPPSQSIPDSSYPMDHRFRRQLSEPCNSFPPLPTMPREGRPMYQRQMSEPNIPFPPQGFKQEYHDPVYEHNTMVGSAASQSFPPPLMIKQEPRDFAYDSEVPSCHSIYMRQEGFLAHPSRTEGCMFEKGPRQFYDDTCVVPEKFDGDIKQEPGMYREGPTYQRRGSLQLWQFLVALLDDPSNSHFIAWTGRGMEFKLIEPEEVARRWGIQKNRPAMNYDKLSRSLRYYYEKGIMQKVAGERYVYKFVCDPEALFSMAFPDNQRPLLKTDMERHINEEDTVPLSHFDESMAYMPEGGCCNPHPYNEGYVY
sequence,measurement,setting,value
TTTTTA,binding signal,[1],"1.34 fold enrichment (6-mer frequency, TF over GST control)"
same,binding signal,[2],"1.3 fold enrichment (6-mer frequency, TF over GST control)"
same,binding signal,[3],"1.42 fold enrichment (6-mer frequency, TF over GST control)"
same,binding signal,[4],"1.32 fold enrichment (6-mer frequency, TF over GST control)"
same,binding signal,[5],"1.34 fold enrichment (6-mer frequency, TF over GST control)"
same,binding signal,[6],"1.37 fold enrichment (6-mer frequency, TF over GST control)"
same,binding signal,[7],"1.38 fold enrichment (6-mer frequency, TF over GST control)"
same,binding signal,[8],"1.43 fold enrichment (6-mer frequency, TF over GST control)"
same,binding signal,[9],"1.65 fold enrichment (6-mer frequency, TF over GST control)"
same,binding signal,[10],"1.32 fold enrichment (6-mer frequency, TF over GST control)"

# Reference: article PMC7862700, “An all-to-all approach to the identification of sequence-specific readers for epigenetic DNA modifications on cytosine”
